# In the supplement of paper PMC6522484:
# ± gives the standard deviation of the averaged measurements.
# Key:
# DLD1 [1] = experiment: cell viability (CellTiter-Glo) relative to plate median (fraction of plate median); higher = more viable cells; conditions: 5 µM; treatment time 24 h; reporter: 7TFP
# Outline: (§1)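 After seeding in 384-well plates, colorectal cancer cell lines carrying stable lentiviral TCF/Wnt firefly luciferase reporters (7TFP or TCF4/Wnt) were left 24 h. Library compounds were then added at a final 5 µM for 24 h. A Tecan F500 reader measured firefly luciferase or CellTiterGlo luminescence on parallel plates, with each well normalised to the plate median by webcellHTS2 (additive, no log transformation), and two independent replicates averaged.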
# HCT116 = experiment: as above; conditions: 5 µM; treatment time 24 h; reporter: TCF4/Wnt
# Outline: as §1
# SW480 [2] = experiment: as above; conditions: 5 µM; treatment time 24 h; reporter: 7TFP
# Outline: as §1
# DLD1 [3] = experiment: TCF/Wnt firefly luciferase reporter signal relative to plate median (fraction of plate median); higher = higher Wnt reporter signal; conditions: 5 µM; treatment time 24 h; reporter: 7TFP
# Outline: as §1
# SW480 [4] = experiment: as above; conditions: 5 µM; treatment time 24 h; reporter: 7TFP
# Outline: as §1
Compound,cell viability (DLD1 [1]),cell viability (HCT116),cell viability (SW480 [2]),TCF/Wnt firefly luciferase reporter signal (DLD1 [3]),TCF/Wnt firefly luciferase reporter signal (SW480 [4])
COC(=O)NC(=S)Nc1ccccc1NC(=S)NC(=O)OC,0.944 ± 0.071,0.966 ± 0.09,0.973 ± 0.0071,1.17 ± 0.042,1.02 ± 0.31
O=C(O)c1cccc2nc3ccccc3nc12 [1-Phenazinecarboxylic acid],1.12 ± 0.16,1.05,1.32 ± 0.11,0.986 ± 0.091,1.03 ± 0.12
FC(F)(F)c1cccc(N2CCNCC2)c1,1.04 ± 0.13,1.05 ± 0.086,1.02 ± 0.014,0.943 ± 0.015,1.02 ± 0.045
NC(=O)Cc1ccccc1 [Phenylacetamide],1.11 ± 0.071,1.005 ± 0.0071,1.01 ± 0.016,1.11 ± 0.14,1.11
C[C@@H]1CC[C@]2(NC1)O[C@H]1C[C@H]3[C@@H]4CC=C5C[C@@H](O)CC[C@]5(C)[C@H]4CC[C@]3(C)[C@H]1[C@@H]2C,0.943 ± 0.011,0.904 ± 0.035,0.957 ± 0.044,0.963 ± 0.037,0.978 ± 0.016
NCCc1c[nH]c2ccccc12,0.991 ± 0.041,1.03 ± 0.16,0.952 ± 0.061,0.988 ± 0.045,1.03 ± 0.021
CNC(=O)Oc1ccc2c(c1)[C@]1(C)CCN(C)[C@@H]1N2C,0.948 ± 0.0071,0.889 ± 0.12,0.966 ± 0.047,1.08 ± 0.12,0.989 ± 0.072
COC(C)(C)CCC[C@H](C)C/C=C/C(C)=C/C(=O)OC(C)C,0.948 ± 0.1,1.02 ± 0.014,0.972 ± 0.083,0.968 ± 0.12,0.787 ± 0.08
COC[C@]12CN(C=O)[C@@H]3[C@@H]4[C@H](OC)[C@H]1[C@@]3([C@@H](OC)C[C@H]2O)[C@@H]1C[C@@]2(O)[C@H](OC(=O)c3ccccc3)[C@@H]1[C@]4(OC(C)=O)[C@@H](O)[C@@H]2OC,1.01 ± 0.057,1.17 ± 0.057,1.05 ± 0.071,0.934 ± 0.15,1.02 ± 0.052
COc1cc([C@@H]2c3cc4c(cc3[C@H](OC(C)=O)[C@H]3COC(=O)[C@@H]23)OCO4)cc(OC)c1OC,0.903 ± 0.098,0.904 ± 0.027,1.02 ± 0.028,0.693 ± 0.014,0.867 ± 0.092
CC(=O)O[C@H]1CC[C@@]2(C)C(=CC[C@@H]3[C@@H]2CC[C@]2(C)C(=O)CC[C@@H]32)C1,1.02 ± 0.075,1.03 ± 0.083,0.983 ± 0.025,0.944 ± 0.028,1.08 ± 0.092
C=CCN1CC[C@]23c4c5ccc(O)c4O[C@H]2C(=O)CC[C@@]3(O)[C@H]1C5,1.04 ± 0.05,0.936 ± 0.011,1.08 ± 0.014,0.959 ± 0.011,0.918 ± 0.019
C=C[C@H]1CN2CC[C@H]1C[C@H]2[C@H](OC(=O)OCC)c1ccnc2ccc(OC)cc12,1.01 ± 0.06,0.911 ± 0.063,0.995 ± 0.035,0.956 ± 0.013,0.98 ± 0.1
CCC(N)C(O)c1ccc(O)c(O)c1 (stereo not given),1.02 ± 0.055,1.1 ± 0.05,1.07 ± 0.057,1.03 ± 0.22,1.08 ± 0.071
CC1NC(=O)C(NC(=O)c2cnc3ccccc3n2)COC(=O)C(C(C)C)N(C)C(=O)C2CSSCC(C(=O)N(C)C(C(C)C)C(=O)OCC(NC(=O)c3cnc4ccccc4n3)C(=O)NC(C)C(=O)N2C)N(C)C1=O (stereo not given) [Triostin A],0.968 ± 0.028,0.984 ± 0.08,0.992 ± 0.054,0.941 ± 0.073,0.871 ± 0.037
COc1cc2c(cc1OC)[C@@]13CCN4CC5=CCO[C@H]6CC(=O)N2[C@H]1[C@H]6[C@H]5C[C@H]43,1.06 ± 0.05,1 ± 0.097,1.04 ± 0.035,0.876 ± 0.096,0.974 ± 0.031
O=C([O-])c1ccccc1-c1c2cc(Br)c(=O)cc-2oc2[c]([Hg+])c([O-])c(Br)cc12.[Na+].[Na+].[OH-],0.955 ± 0.0071,0.961 ± 0.13,0.945 ± 0.0099,1 ± 0.15,0.934 ± 0.052
C=C1C2CC[C@@]3(C)[C@H](c4ccoc4)OC(=O)C[C@]13O[C@H]1CC(=O)C(C)(C)[C@H](C(OC(C)=O)C(=O)OC)[C@@]21C (stereo not given in full),1.025 ± 0.0071,1.13 ± 0.057,1 ± 0.014,1.16 ± 0.057,0.826 ± 0.048
COc1ccc2c(c1)[nH]c1c(C)nccc12,0.98 ± 0.028,0.904 ± 0.04,0.964 ± 0.036,0.623 ± 0.067,0.625 ± 0.097
CCCN1C[C@H](CSC)C[C@@H]2c3cccc4[nH]cc(c34)C[C@H]21,0.934 ± 0.0057,0.986 ± 0.049,0.863 ± 0.086,1,1.015 ± 0.0071
O=C1CCCN1CC#CCN1CCCC1,1.07 ± 0.092,1.11 ± 0.028,1.05 ± 0.042,1.01 ± 0.032,0.8175 ± 0.0035
COc1ccc(O)c2c(=O)c3c(OC)cc4c(c3oc12)C1C=COC1O4 (stereo not given),1.06 ± 0.057,1.03 ± 0.057,1.02 ± 0.028,1.01 ± 0.11,0.999 ± 0.044
CC(=O)Nc1cc([As](=O)(O)O)ccc1O,1.04 ± 0.064,0.994 ± 0.023,1.02,1.13 ± 0.085,0.973 ± 0.038
O=C1C(Cl)=C(Cl)C(=O)C(Cl)=C1Cl,0.967 ± 0.061,0.977 ± 0.033,0.991 ± 0.028,0.997 ± 0.16,1.02 ± 0.065
COc1ccc2[nH]cc(CCN)c2c1,1.09 ± 0.078,1.06 ± 0.086,1.04 ± 0.093,0.924 ± 0.095,1.06 ± 0.014
N#C/C(=C\c1cccc(O)c1)C(=O)O [alpha-CYANO-3-HYDROXYCINNAMIC ACID],1.05 ± 0.028,1.01 ± 0.033,1.04 ± 0.028,1.15 ± 0.18,1.02 ± 0.014
COc1cc(O)c2c(=O)oc3cc(O)cc(C)c3c2c1 [Alternariol-9-methylether],0.979 ± 0.044,1.03 ± 0.073,1.01 ± 0.042,0.946 ± 0.1,1.06 ± 0.064
